Source: PubChem BioAssay AID1159580 (chemical genetic matrix, 2015)
About 2,000 (36%) of roughly 5,500 compounds were called active. Inconclusive results (about 18%) are left out. Rule as the data show it: active = normalized growth mostly below about 0.91 (no sharp cut-off); inconclusive = no clear call, values can overlap the other calls; inactive = mostly above about 0.92. This is one part of the list.

Assay: chemical genetic growth profiling, strain panel (AID 1159580);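 also: tested at 20 µM; growth read once vehicle control cultures reached saturation at 30 °C; 1 = growth at the plate median or of vehicle wells; lower values mean less growth of the strain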
Details: growth OD

Measured: normalized growth

O=C(CCCN1CC=C(n2c(=O)[nH]c3ccccc32)CC1)c1ccc(F)cc1
inactive: S. cerevisiae deletion strains, locus YJR075W, strain HOC1, hits give low values 0.98 | S. cerevisiae deletion strains, locus YKL009W, strain mrt4, hits give low values 0.939 | S. cerevisiae deletion strains, locus YKL068W, hits give low values 0.989 | S. cerevisiae deletion strains, locus YKL085W, strain MDH1 (second series), hits give low values 0.994 | S. cerevisiae deletion strains, locus YKL085W, strain MDH1, hits give low values 0.994 | S. cerevisiae deletion strains, locus YKL160W, strain elf1, hits give low values 0.977 | S. cerevisiae deletion strains, locus YKL190W, strain CNB1, hits give low values 0.99 | S. cerevisiae deletion strains, locus YKR001C, strain vps1, hits give low values 0.981 | S. cerevisiae deletion strains, locus YKR026C, strain gcn3, hits give low values 0.948 | S. cerevisiae deletion strains, locus YKR091W, strain srl3, hits give low values 0.967 | S. cerevisiae deletion strains, locus YLL001W, strain dnm1, hits give low values 0.957 | S. cerevisiae deletion strains, locus YLL026W, hits give low values 0.968 | S. cerevisiae deletion strains, locus YLL041C, strain sdh2, hits give low values 0.988 | S. cerevisiae deletion strains, locus YLR027C, strain aat2, hits give low values 0.979 | S. cerevisiae deletion strains, locus YLR039C, strain RIC1, hits give low values 0.969 | S. cerevisiae deletion strains, locus YLR058C, strain SHM2, hits give low values 0.967 | S. cerevisiae deletion strains, locus YLR102C, strain apc9, hits give low values 0.989 | S. cerevisiae deletion strains, locus YLR113W, strain HOG1, hits give low values 0.971 | S. cerevisiae deletion strains, locus YLR221C, strain rsa3, hits give low values 0.976 | S. cerevisiae deletion strains, locus YLR258W, strain gsy2, hits give low values 0.987 | S. cerevisiae deletion strains, locus YLR262C, strain YPT6 (second series), hits give low values 0.954 | S. cerevisiae deletion strains, locus YLR262C, strain YPT6, hits give low values 0.942 | S. cerevisiae deletion strains, locus YLR268W, strain sec22, hits give low values 1.05 | S. cerevisiae deletion strains, locus YLR320W, strain mms22, hits give low values 0.986 | S. cerevisiae deletion strains, locus YLR330W, strain CHS5, hits give low values 0.986 | S. cerevisiae deletion strains, locus YLR342W, strain FKS1 (second series), hits give low values 0.944 | S. cerevisiae deletion strains, locus YLR342W, strain FKS1, hits give low values 0.974 | S. cerevisiae deletion strains, locus YLR357W, strain rsc2, hits give low values 0.951 | S. cerevisiae deletion strains, locus YLR370C, strain arc18, hits give low values 0.972 | S. cerevisiae deletion strains, locus YLR371W, strain rom2, hits give low values 0.949 | S. cerevisiae deletion strains, locus YLR384C, strain iki3, hits give low values 0.961 | S. cerevisiae deletion strains, locus YLR418C, strain cdc73, hits give low values 0.968 | S. cerevisiae deletion strains, locus YML016C, strain PPZ1, hits give low values 0.987 | S. cerevisiae deletion strains, locus YML032C, strain rad52, hits give low values 0.993 | S. cerevisiae deletion strains, locus YML120C, strain ndi1, hits give low values 1 | S. cerevisiae deletion strains, locus YML124C, strain tub3, hits give low values 0.975 | S. cerevisiae deletion strains, locus YMR058W, strain fet3, hits give low values 0.99 | S. cerevisiae deletion strains, locus YMR078C, strain ctf18, hits give low values 0.979 | S. cerevisiae deletion strains, locus YMR125W, strain sto1, hits give low values 0.944 | S. cerevisiae deletion strains, locus YMR129W, hits give low values 0.987 | S. cerevisiae deletion strains, locus YMR205C, strain PFK2, hits give low values 0.951 | S. cerevisiae deletion strains, locus YMR223W, strain ubp8, hits give low values 0.955 | S. cerevisiae deletion strains, locus YMR231W, strain pep5, hits give low values 0.979 | S. cerevisiae deletion strains, locus YMR263W, strain SAP30, hits give low values 0.987 | S. cerevisiae deletion strains, locus YMR307W, strain GAS1, hits give low values 0.974 | S. cerevisiae deletion strains, locus YNL067W, strain RPL9B, hits give low values 0.999 | S. cerevisiae deletion strains, locus YNL071W, strain lat1, hits give low values 0.982 | S. cerevisiae deletion strains, locus YNL128W, strain TEP1, hits give low values 0.98 | S. cerevisiae deletion strains, locus YNL153C, strain GIM3, hits give low values 0.985 | S. cerevisiae deletion strains, locus YNL183C, strain NPR1, hits give low values 0.925 | S. cerevisiae deletion strains, locus YNL209W, strain ssb2, hits give low values 0.975 | S. cerevisiae deletion strains, locus YNL233W, strain BNI4, hits give low values 0.992 | S. cerevisiae deletion strains, locus YNL248C, strain rpa49, hits give low values 0.981 | S. cerevisiae deletion strains, locus YNL250W, strain rad50, hits give low values 0.971 | S. cerevisiae deletion strains, locus YNL271C, strain bni1, hits give low values 0.995 | S. cerevisiae deletion strains, locus YNL298W, strain CLA4, hits give low values 0.982 | S. cerevisiae deletion strains, locus YNL307C, strain MCK1, hits give low values 0.968 | S. cerevisiae deletion strains, locus YNL322C, strain KRE1 (second series), hits give low values 0.984 | S. cerevisiae deletion strains, locus YNL322C, strain KRE1, hits give low values 0.987 | S. cerevisiae deletion strains, locus YNR049C, strain mso1, hits give low values 0.972 | S. cerevisiae deletion strains, locus YNR052C, strain pop2, hits give low values 0.992 | S. cerevisiae deletion strains, locus YOL006C, strain TOP1, hits give low values 0.996 | S. cerevisiae deletion strains, locus YOL012C, strain htz1 0.899 | S. cerevisiae deletion strains, locus YOL147C, strain pex11, hits give low values 0.991 | S. cerevisiae deletion strains, locus YOR001W, strain rrp6, hits give low values 0.955 | S. cerevisiae deletion strains, locus YOR061W, strain CKA2, hits give low values 0.97 | S. cerevisiae deletion strains, locus YOR070C, strain gyp1, hits give low values 0.99 | S. cerevisiae deletion strains, locus YOR080W, strain dia2, hits give low values 0.963 | S. cerevisiae deletion strains, locus YOR083W, strain WHI5, hits give low values 0.978 | S. cerevisiae deletion strains, locus YOR106W, strain vam3, hits give low values 0.933 | S. cerevisiae deletion strains, locus YOR136W, strain idh2, hits give low values 0.983 | S. cerevisiae deletion strains, locus YOR144C, strain elg1, hits give low values 0.988 | S. cerevisiae deletion strains, locus YOR184W, strain ser1, hits give low values 0.967 | S. cerevisiae deletion strains, locus YOR231W, strain MKK1, hits give low values 0.992 | S. cerevisiae deletion strains, locus YOR265W, strain rbl2, hits give low values 0.981 | S. cerevisiae deletion strains, locus YOR270C, strain vph1, hits give low values 0.956 | S. cerevisiae deletion strains, locus YOR290C, strain snf2, hits give low values 0.98 | S. cerevisiae deletion strains, locus YOR316C, strain cot1, hits give low values 0.98 | S. cerevisiae deletion strains, locus YPL051W, strain arl3, hits give low values 0.98 | S. cerevisiae deletion strains, locus YPL055C, strain LGE1, hits give low values 0.955 | S. cerevisiae deletion strains, locus YPL078C, strain atp4, hits give low values 0.949 | S. cerevisiae deletion strains, locus YPL106C, strain sse1, hits give low values 0.967 | S. cerevisiae deletion strains, locus YPL240C, strain hsp82, hits give low values 0.979 | S. cerevisiae deletion strains, locus YPL241C, strain CIN2, hits give low values 0.992 | S. cerevisiae deletion strains, locus YPL256C, strain CLN2, hits give low values 0.991 | S. cerevisiae deletion strains, locus YPR119W, strain clb2, hits give low values 0.989 | S. cerevisiae deletion strains, locus YPR141C, strain kar3, hits give low values 0.973 | S. cerevisiae deletion strains, locus YPR163C, strain tif3, hits give low values 0.989 | S. cerevisiae deletion strains, locus YPR167C, strain met16, hits give low values 0.991 | S. cerevisiae deletion strains, strain wtn01, hits give low values 0.991 | S. cerevisiae strains, strain wild type, hits give low values 0.979
